STK33 kin inh = STK33 kinase inhibitors, primary screen, biochemical, luminescence, ADP-Glo, MBP substrate; 27,000 tested, 0.44% active; inhibition, % at 12.5 µM; Serine/threonine-protein kinase 33 (Homo sapiens), Q9BYT3; in the data active = inhibition above about 20%
Target sequence (Q9BYT3 whole entry, looked up): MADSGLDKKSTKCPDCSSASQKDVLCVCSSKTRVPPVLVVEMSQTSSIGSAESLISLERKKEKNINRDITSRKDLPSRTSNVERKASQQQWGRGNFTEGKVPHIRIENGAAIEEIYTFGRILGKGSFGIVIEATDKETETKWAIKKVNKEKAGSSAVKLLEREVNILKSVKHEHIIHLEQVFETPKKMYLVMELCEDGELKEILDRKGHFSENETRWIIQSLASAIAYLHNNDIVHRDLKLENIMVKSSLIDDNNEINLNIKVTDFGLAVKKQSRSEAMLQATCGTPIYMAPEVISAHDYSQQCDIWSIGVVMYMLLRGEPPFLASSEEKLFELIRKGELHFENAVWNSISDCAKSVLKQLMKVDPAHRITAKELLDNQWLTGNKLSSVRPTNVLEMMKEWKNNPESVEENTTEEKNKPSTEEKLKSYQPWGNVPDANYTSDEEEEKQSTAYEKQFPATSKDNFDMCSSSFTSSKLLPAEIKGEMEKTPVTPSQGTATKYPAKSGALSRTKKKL
PD-1 reverse act = activators reversing PD-1 mediated T-cell inhibition, primary screen, luminescence, primary human CD4 T cells, PD-L1 beads; CellTiter-Glo 96 h; AID 2316, 2010; 29,000 tested, under 10 active; activation, % (concentration not given with the values); call rule not given here;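 note: 0% = median vehicle wells and 100% = positive control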
The depositor's hits bear a star; . = not tested or not shown. The entries come from a sample that favours hits as a whole.

SMILES | STK33 kin inh | PD-1 reverse act
N#C/C(=C/c1ccc(O)c(O)c1)C(=O)OC/C=C/c1ccccc1 | -1 | .
C[C@@H]1CN([C@H](C)CO)C(=O)Cc2cc(NC(=O)C3CCCCC3)ccc2O[C@@H]1CN(C)Cc1ccc2c(c1)OCO2 | -4 | -3
CCN(CC)CCCC(C)Nc1c2ccc(Cl)cc2nc2ccc(OC)cc12 (stereo not given) | 33* | .
O=C1O[C@@H](c2ccccc2)[C@@H](c2ccccc2)N2[C@@H](c3ccccc3OCCO)[C@]3(C(=O)Nc4ccc(C#CCCO)cc43)[C@@H](C(=O)N3CCN(c4ncccn4)CC3)[C@H]12 | 18 | .
COc1cc(/C=C2\Oc3cc(O)cc(O)c3C2=O)cc(OC)c1O | 88* | 2
COc1ccc(-c2cc(C(F)(F)F)nc(SCC(N)=O)n2)cc1OC | -5 | -2
CC(=O)O[C@@H]1CC(C)=C2[C@H]1[C@H](C)CC[C@H]2/C=C(\C)C(=O)O | -3 | 2
CNC[C@@H]1Oc2ccc(NS(=O)(=O)c3cccs3)cc2CC(=O)N([C@@H](C)CO)C[C@@H]1C | -1 | -1
O=C(Oc1ccc([C@@H]2Oc3cc(O)cc(O)c3C[C@H]2O)cc1O)c1cc(O)c(O)c(O)c1 | 10 | .
COc1ccc(C#Cc2ccc3c(c2)[C@]2(C(=O)N3)[C@H](C(=O)N3CCN(c4ncccn4)CC3)[C@H]3C(=O)O[C@H](c4ccccc4)[C@H](c4ccccc4)N3[C@@H]2c2ccccc2OCCO)cc1 | 8 | .
CCCCc1c(-c2ccc(OC)cc2)[nH]c2nccnc12 | 17 | -28
O=c1c(O)c(-c2ccccc2)oc2cc(O)ccc12 | 32* | .
COc1cc(C2OCC3C(c4cc(OC)c(OC)c(OC)c4)OCC23)cc(OC)c1OC (stereo not given) | -2 | -3
O=C1O[C@H](c2ccccc2)[C@H](c2ccccc2)N2[C@H]1[C@@H](C(=O)N1CCCCCCC1)[C@]1(C(=O)Nc3ccc(C#CC4=CCCCC4)cc31)[C@H]2c1ccc(OCCO)cc1 | 22* | .
O=C(/C=C/c1ccccc1)CC(=O)/C=C/c1ccccc1 | 0 | 0
C[C@H]1CN([C@@H](C)CO)C(=O)c2cc(NC(=O)Nc3ccc4c(c3)OCO4)ccc2O[C@@H]1CN(C)C(=O)Nc1ccc(F)cc1 | . | 1
Oc1cc(O)cc(/C=C/c2ccc(O)c(O)c2)c1 | 74* | .
COc1ccc([Si](C)(C)[C@@H]2[C@@H](CCn3cc(CCO)nn3)O[C@]3(C(=O)N(Cc4ccc(N5CCOC5=O)cc4)c4ccccc43)[C@H]2C)cc1 | 24* | .
C[C@H](CO)N1C[C@H](C)[C@H](CN(C)CC2CC2)Oc2c(NS(=O)(=O)c3ccc(F)cc3)cccc2C1=O | . | 2
COC(=O)c1cn(CC(N)=O)c2ccccc12 | 0 | 1
O=C(O)CSc1c[nH]c2ccccc12 | -3 | .
COc1cc2c(c(OC)c1OC)CCc1cc(O)c(O)cc1-2 | 21* | 2
COc1ccc(NC(=O)O[C@@H](c2ccc(OCCO)cc2)[C@H](C)CCO)cc1 | -3 | .
Cn1c(=O)/c(=C/c2ccccc2)n(C)c(=O)/c1=C/c1ccccc1 | -1 | 3
OC(COc1ccc(Cl)cc1)Cn1cnc(-c2ccccc2)c1 (stereo not given) | 21* | 1
SMILES | STK33 kin inh | PD-1 reverse act
Cc1noc(C)c1NC(=O)Nc1ccc2c(c1)C(=O)N([C@@H](C)CO)C[C@H](C)[C@@H](CN(C)Cc1ccc(C(=O)Nc3ccccc3N)cc1)O2 | . | 0
Cc1cc(C(=O)Nc2cccc3c2O[C@H](CN(C)C(=O)NC2CCCCC2)[C@H](C)CN([C@@H](C)CO)C3=O)n(C)n1 | . | 1
Cn1cc(C2=C(c3cn(CCCSC(=N)N)c4ccccc34)C(=O)NC2=O)c2ccccc21 | 106* | -9
NCCNS(=O)(=O)c1cccc2cnccc12 | 44* | 3
CCn1c(SCC(=O)Nc2ccc(F)c(F)c2F)nnc1-c1ccccc1O | -3 | 0
CCCCc1c(-c2ccc(O)cc2)[nH]c2nccnc12 | 57* | -3
COc1cccc(S(=O)(=O)N(C)C[C@H]2OCc3cn(nn3)CCCC(=O)N([C@H](C)CO)C[C@H]2C)c1 | -7 | .
c1ccc(CC(Cc2nc3ccccc3[nH]2)c2nc3ccccc3[nH]2)cc1 (stereo not given) | -1 | .
COc1ccc2nc(Nc3nc(C)c(CCC(C)C)c(=O)[nH]3)nc(C)c2c1 | 0 | -2
N#CC(C(=O)c1ccco1)c1nc2ccccc2[nH]1 (stereo not given) | 67* | 0

Screening data (PubChem BioAssay)
